The values below come from the supplement of paper PMC6555819.

Assay in all cases: PBM binding z-score (relative to random genomic background probes); higher = stronger binding; sequences stand for … in GC…GCGATTGACAGCGTAGAATGAAGG
Assay [1] has as its system FXR:RXRa (NR concentration 270 nM, RXRa partner concentration 90 nM). The method in brief: (§1)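 Scanned fluorescence from custom Agilent 4×180K protein-binding microarrays was regression-normalized. Binding z-scores use random background probes as reference. Ligand-free nuclear receptor dimers were incubated on the arrays for 1 h and detected with antibodies against each partner (one per run).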

Assay [2] has as its system LXRa:RXRa (NR concentration 270 nM, RXRa partner concentration 90 nM). The gist of the method:
as §1

The test system of assay [3] is LXRa homodimer (NR concentration 270 nM). The method in brief:
as §1

In assay [4] the test system is LXRb:RXRa (NR concentration 270 nM, RXRa partner concentration 90 nM). The method in brief: as §1
In assay [5] the test system is LXRb homodimer (NR concentration 270 nM). The gist of the method: as §1
In assay [6] the test system is PPARa:RXRa (NR concentration 270 nM, RXRa partner concentration 90 nM). The gist of the method:
as §1

Assay [7] deals with PPARg:RXRa (NR concentration 180 nM, RXRa partner concentration 90 nM). The gist of the method:
as §1

Assay [8] has as its system PPARg:RXRa 270nM:90nM, anti-RXR (NR concentration 270 nM, RXRa partner concentration 90 nM). The gist of the method:
as §1

Assay [9] has as its system PPARg:RXRa 30nM:10nM, anti-RXR (NR concentration 30 nM, RXRa partner concentration 10 nM). The gist of the method: as §1
The test system of assay [10] is PPARg:RXRa 90nM:30nM, anti-RXR (NR concentration 90 nM, RXRa partner concentration 30 nM). The method in brief:
as §1

Assay [11] has as its system PPARg:RXRa DBDmut IVT, anti-RXR (DBD mutation: RXRa K156A/R161A, NR concentration 270 nM, RXRa partner concentration 90 nM). The gist of the method:
as §1

Assay [12] concerns PPARg:RXRa IVT, anti-PPARg (NR concentration 270 nM, RXRa partner concentration 90 nM). The method in brief: as §1
For assay [13], the system named is PPARg DBDmut:RXRa IVT, anti-PPARg (DBD mutation: PPARg1 K132A/R137A, NR concentration 270 nM, RXRa partner concentration 90 nM). The gist of the method: as §1
In assay [14] the test system is PPARg DBDmut IVT, anti-PPARg (DBD mutation: PPARg1 K132A/R137A, NR concentration 270 nM). The method in brief: as §1
Assay [15] concerns PPARg homodimer (NR concentration 180 nM). The gist of the method:
as §1

For assay [16], the system named is PXR:RXRa (NR concentration 270 nM, RXRa partner concentration 90 nM). The method in brief:
as §1

Assay [17] has as its system PXR homodimer (NR concentration 270 nM). The method in brief:
as §1

In assay [18] the test system is RARa:RXR (NR concentration 270 nM, RXRa partner concentration 90 nM). The gist of the method:
as §1

Assay [19] concerns RARa homodimer (NR concentration 270 nM). The gist of the method: as §1
Assay [20] relates to RARb:RXRa (NR concentration 270 nM, RXRa partner concentration 90 nM). The gist of the method:
as §1

Take TCATATAGGTAAAGGTGAAAGGCGAACGATATGA: the PBM binding z-score in [1] was 0.813; in [2], 1.12; in assay [3] it was -0.0796; in assay [4], 1.17; in assay [5], 0.0383; in assay [6] it was 3.4. For the same sequence, the PBM binding z-score came out at 4.29 in assay [7]; 4.99 in assay [8]; 4.35 in assay [9]; 4.93 in assay [10]; 4.32 in [11]; 4.06 in assay [12]. Also, the PBM binding z-score in [13] was 1.46; in assay [14] it was 1.05; in assay [15], 1.25; in assay [16], 0.986; in assay [17], 0.264; in [18], 1.81. Also, the PBM binding z-score in assay [19] was 0.996; in assay [20] it was 1.99.

As for CTCGAAAGGTCGGTTGATGTGAGTATACGGATAA, the PBM binding z-score in assay [1] is 1.88; in assay [2], 1.52; in [3] it was -0.145; in assay [4] it was 1.45; in [5] it was 0.455; in assay [6], 2.31. The PBM binding z-score was 0.418 in [7]; 0.917 in assay [8]; 0.204 in [9]; 0.223 in assay [10]; 0.122 in assay [11]; 0.641 in assay [12]. Also, the PBM binding z-score in assay [13] was found to be 0.802; in assay [14] it was 0.00433; in [15] it was 1.37; in assay [16] it was 1.07; in assay [17], 0.216; in assay [18] it was 1.41. Moreover, the PBM binding z-score in assay [19] stood at 0.252; in assay [20] it was 2.86.

As to CTCGTAAGGTCGTGCTCAGGTGAGTATACCAAAC, the PBM binding z-score in assay [1] was 3.16; in assay [2], 2.44; in assay [3], -0.206; in assay [4], 1.97; in assay [5], 0.357; in assay [6], 3.48. In addition, the PBM binding z-score in assay [7] was 0.721; in [8], 1.85; in assay [9], 0.398; in assay [10], 1.07; in assay [11], 0.319; in [12], 1.17. For the same sequence, the PBM binding z-score in assay [13] is 0.192; in assay [14], 0.162; in [15] it was 1.03; in assay [16], 2.23; in [17], -0.00148; in [18], 3.61. Further, the PBM binding z-score is -0.224 in assay [19] and 2.83 in [20].

For the sequence CCTGCTAGGTCCTGGTCAGCTAATCTACAGTATG, the PBM binding z-score in [1] is -0.334; in assay [2], -0.452; in assay [3] it was -0.575; in assay [4] it was -0.318; in [5], -1.07; in [6], -0.283. For the same sequence, the PBM binding z-score was -0.294 in assay [7]; -0.442 in assay [8]; -0.574 in assay [9]; -0.403 in assay [10]; 0.239 in assay [11]; -0.294 in assay [12]. For the same sequence, the PBM binding z-score in [13] is -1.02; in assay [14], -0.479; in assay [15] it was -0.652; in assay [16], -0.461; in assay [17] it was -0.864; in assay [18], -0.0873. The PBM binding z-score is -0.971 in assay [19] and 0.56 in assay [20].

As for GCGAGCAGGCCATTTGGGTCACTCAATGACGGGC, the PBM binding z-score is 0.039 in [1]; -0.0343 in [2]; -0.692 in [3]; 0.145 in assay [4]; -1.06 in assay [5]; 1.37 in assay [6]. Also, the PBM binding z-score in assay [7] was 0.6; in assay [8], 0.408; in assay [9], -0.542; in assay [10], 0.0983; in assay [11], 0.844; in assay [12] it was 2.03. Moreover, the PBM binding z-score in [13] was -1.33; in assay [14], -0.968; in assay [15], 0.0566; in assay [16] it was 0.738; in [17] it was 0.189; in assay [18], 0.937. Further, the PBM binding z-score was -0.309 in assay [19] and 1.69 in assay [20].

In the case of CCAGACAGGTGACAGGTAACTCAGTCTGGTACGC, the PBM binding z-score was -0.312 in assay [1]; -0.0899 in assay [2]; -0.169 in assay [3]; -0.0936 in assay [4]; -0.582 in [5]; 0.79 in assay [6]. For the same sequence, the PBM binding z-score came to 1.37 in [7]; 1.4 in assay [8]; 0.0561 in assay [9]; 0.74 in assay [10]; 1.77 in assay [11]; 1.46 in assay [12]. Further, the PBM binding z-score is -0.216 in assay [13]; -0.746 in assay [14]; 0.536 in assay [15]; -0.209 in assay [16]; 0.203 in [17]; 0.0624 in [18]. Also, the values for the PBM binding z-score in assay [19] and in [20] were 0.656 and 0.724, respectively.

For the sequence CCGACTCGGGCAAAGGTTACCATACTCAGTACGA, the PBM binding z-score in [1] is 1.22; in assay [2], 1.83; in assay [3], -0.0865; in [4] it was 1.94; in assay [5], -0.792; in assay [6], 4.45. Also, the PBM binding z-score turned out to be 8.25 in assay [7]; 8.33 in assay [8]; 7.28 in [9]; 9.75 in assay [10]; 1.5 in assay [11]; 4.06 in [12]. Further, the PBM binding z-score in assay [13] is -0.108; in assay [14] it was -0.188; in [15], 2.32; in assay [16], 2.01; in assay [17], -0.0786; in [18], 3.12. Further, the PBM binding z-score worked out at 0.537 in [19] and 2.04 in assay [20].
